Reference: PMC13494018

B1: d4r5_design_ppi_302_dldesign_0_cycle0_af2pred (protein)
chain: SEAEKLYAEALQYANIAKSAYEVNKEAGKEEYKEAKKYVEKLKEVDPEKGEEAEKEVEEKKAEAEKEYEKK
B2: d4r5_design_ppi_320_dldesign_0_cycle1_af2pred (protein)
chain: ATPEEQKKESDYFKEVQKLAKEKAEAAAADPEAKQLALNLPLAAADPEEGKKVAAQVDKRLAALKAAKAAAAA
B3: d4r5_design_ppi_122_dldesign_0_cycle1_af2pred (protein)
chain: DAEKIAKADKLMEEAKKLAATGKKRKEALEKYKEAAALYAEVDPALAKEAIAKGQEALSEGRENEAEKRLK
B4: d4r5_design_ppi_147_dldesign_0_cycle1_af2pred (protein)
chain: SVQERARLAAKATRAAHKAKVAAKKIIELGGDKEKAKKLAKEAEKALEKAEEAMADPSKLEELKKATEEAEKLAKEALKEYEKLLA
B5: d4r5_design_ppi_284_dldesign_0_cycle1_af2pred (protein)
chain: AAAEVQAKLEAAAKKAEELAKDPALKEAAEAAAKALTAAKSLPPEEAAPALVATNNALQDARFEATEKAFK
B6: d4r5_design_ppi_266_dldesign_0_cycle0_af2pred (protein)
chain: HMLKKLALEKAKEALEKAKEGLKLAKEGKLEEAAKKLQEARELKAEALSLGKKEKSIKKIIEEKAKEVKKIIKEAQKEAKKKK
B7: d4r5_design_ppi_197_dldesign_0_cycle1_af2pred (protein)
chain: GKVEKEVKAAAEKAKKLVEEAKKLAESGDKETAKEGMKLAEEALKLAREAGKKAKKAGVKEELVKELEKLAEEAIEVRLDGLEVLAK
B8: d4r5_design_ppi_251_dldesign_0_cycle1_af2pred (protein)
chain: MEKLKEIEEAAKKKLEEGAKKGEEAFKKAITEANLLAASDPEYSKEARAAVKKLAKEKKKELEEKKKKEEEEKKLK
B9: d4r5_design_ppi_48_dldesign_0_cycle0_af2pred (protein)
chain: KAEELFKKGLELVKEGIESEDKEKGKELVKKGSVLFREGLLEKYSEEPASEVVKIAQKIHEEWEKLLEEEFKKK
B10: d4r5_design_ppi_48_dldesign_0_cycle1_af2pred (protein)
chain: KAEELLKKGEELMEEGINSENKEEGEKKVKEGAVYYKEGLIEKNPEEPVSEQVKKAKEIYEKYEKELKEKHEKK
B11: d4r5_design_ppi_66_dldesign_0_cycle1_af2pred (protein)
chain: GAAEEAAKKAKEEADKAIEAAKKGEKEGAEALLKAAKKLAEAAQKALEAAAEYPEKREEFLKLAKELRKAAKEAEEKAKAEIEAKKKA
B12: d4r5_design_ppi_147_dldesign_0_cycle0_af2pred (protein)
chain: SITERAKLAAEATRAAHRAEAAAKELIKLGGDKKEAEKLRKEAKKALEKAEEAAAKPEKLEELKKETEKAKKIAEEAKKELEELKK
B13: d4r5_design_ppi_307_dldesign_0_cycle0_af2pred (protein)
chain: SAEKKAREESEKLREELRKKKEEAIARVKAYLAEKAKKDPSKAAEYEAKAKEVEAGGSGTATAALKEVKAEEAAEAAAKAAAA
B14: d4r5_design_ppi_53_dldesign_0_cycle0_af2pred (protein)
chain: MKEKQEEARNDAIIESAKMAGAKNPEIGKLLKKATELTLENEEGKEEAKKLIEEVAKKGEEDTAKKLEKAVEALVKKKKEEEKKKK
B15: d4r5_design_ppi_288_dldesign_0_cycle0_af2pred (protein)
chain: MTKAENAAKILEYAAEADALGDKETAKKLRELAKKAREATAEEAKKLAKEAEKLLKEAEEKKEKEEKEEKEKKEEEEKK
B16: d4r5_design_ppi_305_dldesign_0_cycle0_af2pred (protein)
chain: MEEKLKKEVEEALKKAEKAAKEAKASGDVKALKEAAMKANEAAAEARAYAAKSKDKETKKFAEEAAKKALELAKETVEAAKKAA
B17: d4r5_design_ppi_337_dldesign_0_cycle0_af2pred (protein)
chain: SHYEKAREYVKKAIKALKEGKEKEAKEYAKKAAEEIAKTDAEKAREIAKEMRKGVKEVGAGKVGGEMVALIQEARAEAAARNS
B18: d4r5_design_ppi_292_dldesign_0_cycle1_af2pred (protein)
chain: SMAKELSEALREAVRAAREAVETRGEEVKEEMVELVYKAFDSDLEETKKIAEEIKRRAEEAREERRRRLE
B19: d4r5_design_ppi_305_dldesign_0_cycle1_af2pred (protein)
chain: KEKEMKKEVKKALEEAKKAAEEAIKSGDVKKLKEAAVKAQEAATVAKYIASKAKDKEVKKEAKKAAKEALELAKKVAEEAKKAE
B20: d4r5_design_ppi_312_dldesign_0_cycle1_af2pred (protein)
chain: DFEEAKKKAEEALKKLEELAKELGEEGKKLYEYAKKKFEKYSDDAASVEAAYYIIKGAYKKAEELLKEKKEKKKKEE
B21: d4r5_design_ppi_343_dldesign_0_cycle1_af2pred (protein)
chain: GEEEEKKKKLNELQDEAAEAIGEVYLEAKKTGELELAKEVSKKVRKALKDPEEAKKAIEEAKKEAKKLKKKL
B22: d4r5_design_ppi_64_dldesign_0_cycle1_af2pred (protein)
chain: AAAGTATAETIVNLREAEHILKLLEKNKNIPKEQAEVFIKDSEEIIKEVEEALKKGLVSKELAEKALEAAKKALEAAKKAYKK
B23: d4r5_design_ppi_185_dldesign_0_cycle1_af2pred (protein)
chain: NEEALKKALEEAKKLVEEAGKKAGPEVQEKADRLIKVSERKRKLDPEAGALQGIFGAKGLEPDIDKELAKKIIEAFKKALELA
B24: d4r5_design_ppi_153_dldesign_0_cycle0_af2pred (protein)
chain: LLEEVKKLSEEALKLAKEAKETGSEELREKAREKAKEALELGKKDPEALKIASEATQKMLEIWAEGKAKKNK
B25: d4r5_design_ppi_196_dldesign_0_cycle0_af2pred (protein)
chain: ALAEAVAAAAEAAAEAAKKNEVTKPIAEKLEEISKKAKELAKEAKENPELKEKAEKEAEKLREELKKLREEAKKLIAEKKAEEAAKA
B26: d4r5_design_ppi_300_dldesign_0_cycle0_af2pred (protein)
chain: SEVEEKAKKLVKEAAESTPEEAKKKGREVVELAKEHPEVAPVAAKAADEAAEVAKKKDKEVYIILAKTSAQLDAIAA
B27: d4r5_design_ppi_186_dldesign_0_cycle1_af2pred (protein)
chain: VEEVKEKAEEVLKKATEAMKAAKTVEEVRKIRREGHKELRKLGEEGTPESKEIAYKYIEKLNEAAADAISKLL
B28: d4r5_design_ppi_307_dldesign_0_cycle1_af2pred (protein)
chain: GAREKAREESEKIRKELREKKKEAVAYVEAYLKKKAEANPEYAAEYEAKAEKVRNGGSGTATKALKEVKAEEAAEAAAKAAAA
B29: d4r5_design_ppi_266_dldesign_0_cycle1_af2pred (protein)
chain: GEEAKKALELAKKAVEEAKRGLALAKAGKLEEAAKELQKARELMAEALALGKKNPEVLEEVKKLAKEVKELIREAMEEAKKHR
B30: d4r5_design_ppi_255_dldesign_0_cycle0_af2pred (protein)
chain: SEVEETKKKLAEASAELSELAAEADANPALAAAGKLAREALKKARELGKEGEENPEKALELYKKALEYAEKALKEVKALIEKAK
B31: d4r5_design_ppi_142_dldesign_0_cycle0_af2pred (protein)
chain: MEEKRLEALKSQVEHAGEAAEKYGKELGEEEVKKARELKEKALKASAEEARELLKELRKFGKELKKKVEAKKAA
B32: d4r5_design_ppi_186_dldesign_0_cycle0_af2pred (protein)
chain: LEEVKEKAKEILEKAEKEMKAAKKVSEVNEIRRKGLKELAELGKSSSPEGKKIAYEKREELIEAAGEAMAKKL
B33: d4r5_design_ppi_73_dldesign_0_cycle0_af2pred (protein)
chain: MKAVEELKERAKRRLKEAEEKHKENPLKGAAQAYAAAEYVKNFAEAAAKKYPEYKEELLAAGKEYAKELEEKAKEFEEEAKKLA
B34: d4r5_design_ppi_63_dldesign_0_cycle1_af2pred (protein)
chain: SLAEEAEKKLKEYAALRIEAGDLSEEEAKKTFKEIAKEAKELAKKLEADPNAKEVAKKAKKLAGAAESAAKAIEKA
B35: d4r5_design_ppi_239_dldesign_0_cycle0_af2pred (protein)
chain: MGKELQKLADEANKKAKAIAKTLKENLKLAKELSPELAKEAEAAKKALAAARLTFADDLEKGKEELKAVEKDVEALKAKIEKAAA
B36: d4r5_design_ppi_205_dldesign_0_cycle1_af2pred (protein)
chain: GEEEAKKAKEKAKKEAKELTDLVDEVAALSGAEAARAYAEKRAKNLVEKAAKEGPEAEKAAKEAAEKILKRAEEIAKAEA
B37: d4r5_design_ppi_292_dldesign_0_cycle0_af2pred (protein)
chain: MKAKETAKALREAVKAAQEAVKAKGEEVKPEMSKLLEEAASSDAEETKKIAEEIKKKAKEVKEEKKKEEE
B38: d4r5_design_ppi_332_dldesign_0_cycle1_af2pred (protein)
chain: DVEALVAEAVALIAGDPADAPAARAAAEAAAAALLDATLDDPAAVALLEALAAAAAANPHMADVAATLAKALATAKKIVADQKEATS

Target: VTCN1, Q7Z7D3
Sequence (Q7Z7D3 whole entry): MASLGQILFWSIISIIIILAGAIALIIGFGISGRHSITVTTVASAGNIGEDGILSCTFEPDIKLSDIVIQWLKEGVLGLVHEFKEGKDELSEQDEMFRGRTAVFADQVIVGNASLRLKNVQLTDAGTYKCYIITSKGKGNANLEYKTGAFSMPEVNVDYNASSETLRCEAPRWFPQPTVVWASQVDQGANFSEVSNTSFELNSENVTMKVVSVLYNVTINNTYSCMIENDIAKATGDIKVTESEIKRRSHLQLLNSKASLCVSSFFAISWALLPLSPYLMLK

Row | Binder | binding in a display sort
1 | B1 | not found (inactive)
2 | B2 | not found (inactive)
3 | B3 | not found (inactive)
4 | B4 | not found (inactive)
5 | B5 | not found (inactive)
6 | B6 | not found (inactive)
7 | B7 | not found (inactive)
8 | B8 | not found (inactive)
9 | B9 | not found (inactive)
10 | B10 | not found (inactive)
11 | B11 | not found (inactive)
12 | B12 | not found (inactive)
13 | B13 | not found (inactive)
14 | B14 | not found (inactive)
15 | B15 | not found (inactive)
16 | B16 | not found (inactive)
17 | B17 | not found (inactive)
18 | B18 | not found (inactive)
19 | B19 | not found (inactive)

Row | Binder | binding in a display sort
20 | B20 | not found (inactive)
21 | B21 | not found (inactive)
22 | B22 | not found (inactive)
23 | B23 | not found (inactive)
24 | B24 | not found (inactive)
25 | B25 | not found (inactive)
26 | B26 | not found (inactive)
27 | B27 | not found (inactive)
28 | B28 | not found (inactive)
29 | B29 | not found (inactive)
30 | B30 | not found (inactive)
31 | B31 | not found (inactive)
32 | B32 | not found (inactive)
33 | B33 | not found (inactive)
34 | B34 | not found (inactive)
35 | B35 | not found (inactive)
36 | B36 | not found (inactive)
37 | B37 | not found (inactive)
38 | B38 | not found (inactive)
